This is part of a sample that, as a whole, favours compounds with a hit. Of some 83,000 tested, about 20% had one in any assay.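 Assay: single dose, 48 h. Readout: percent growth (0 = no net growth; negative = cell death). Active: <10.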 Calls of active or inactive are those of the source.
Tests used:
Test in all cases: NCI-60 one-dose screen, 48 h (100 = growth as untreated, 0 = no growth, -100 = all killed)
Settings in all cases: 10 µM unless noted
SR leukemia = test system: SR leukemia
RPMI-8226 leukemia = test system: RPMI-8226 leukemia
OVCAR-8 ovarian = test system: OVCAR-8 ovarian
OVCAR-5 ovarian = test system: OVCAR-5 ovarian
OVCAR-4 ovarian = test system: OVCAR-4 ovarian
SK-OV-3 ovarian = test system: SK-OV-3 ovarian
IGROV1 ovarian = test system: IGROV1 ovarian
OVCAR-3 ovarian = test system: OVCAR-3 ovarian
HS 578T breast = test system: HS 578T breast
NCI/ADR-RES ovarian = test system: NCI/ADR-RES ovarian
T-47D breast = test system: T-47D breast
BT-549 breast = test system: BT-549 breast
MDA-MB-435 melanoma = test system: MDA-MB-435 melanoma
SW-620 colon = test system: SW-620 colon
MCF7 breast = test system: MCF7 breast
HCT-116 colon = test system: HCT-116 colon
HCC-2998 colon = test system: HCC-2998 colon
KM12 colon = test system: KM12 colon

Measured: growth

Cc1ccc(S(=O)(=O)Nc2ccc(-c3cc(-c4cccc(F)c4)c(C#N)c(N)n3)cc2)cc1
inactive: OVCAR-5 ovarian 45.5% | SK-OV-3 ovarian 71.8% | HS 578T breast 31.4% | NCI/ADR-RES ovarian 41% | MDA-MB-435 melanoma 19.6% | MCF7 breast 11.3% | HCC-2998 colon 39.7% | KM12 colon 46.7%
active: SR leukemia 8.01% | RPMI-8226 leukemia -3.27% | OVCAR-8 ovarian 7.02% | OVCAR-4 ovarian -63.4% | IGROV1 ovarian -66.3% | OVCAR-3 ovarian -79.4% | T-47D breast -27.2% | BT-549 breast 7.45% | SW-620 colon -31.7% | HCT-116 colon -73.2%

O=C1CCN2C(=O)Nc3ccccc3C2C1 (stereo not drawn)
inactive: SR leukemia 96.8% | RPMI-8226 leukemia 111% | OVCAR-8 ovarian 105% | OVCAR-5 ovarian 90% | OVCAR-4 ovarian 97.6% | SK-OV-3 ovarian 101% | IGROV1 ovarian 102% | OVCAR-3 ovarian 111% | HS 578T breast 103% | NCI/ADR-RES ovarian 107% | T-47D breast 100% | BT-549 breast 109% | MDA-MB-435 melanoma 97.5% | SW-620 colon 99.8% | MCF7 breast 95.3% | HCT-116 colon 98.6% | HCC-2998 colon 100% | KM12 colon 106%

COc1cc2nc(Cl)nc(Nc3cccc(C(=O)/C=C/c4ccccc4)c3)c2cc1OC
active: SR leukemia 8.85% | RPMI-8226 leukemia -2.13% | SW-620 colon -11.9% | HCT-116 colon -52.1% | KM12 colon 9.13%
inactive: OVCAR-8 ovarian 49.6% | OVCAR-5 ovarian 68.9% | OVCAR-4 ovarian 70.6% | SK-OV-3 ovarian 81.1% | IGROV1 ovarian 37.3% | OVCAR-3 ovarian 38.2% | HS 578T breast 98.5% | NCI/ADR-RES ovarian 49.9% | T-47D breast 68.8% | BT-549 breast 62.9% | MDA-MB-435 melanoma 36.5% | MCF7 breast 12.3% | HCC-2998 colon 57.4%

CCc1cccc(CC)c1NC(=O)c1sc2nc3c(cc2c1N)CCCC3
active: MDA-MB-435 melanoma 7.29%
inactive: SR leukemia 18.2% | RPMI-8226 leukemia 85.8% | OVCAR-8 ovarian 84.7% | OVCAR-5 ovarian 95.3% | OVCAR-4 ovarian 78.2% | SK-OV-3 ovarian 81.9% | IGROV1 ovarian 64.5% | OVCAR-3 ovarian 54.6% | HS 578T breast 65.2% | NCI/ADR-RES ovarian 45.3% | T-47D breast 64.3% | BT-549 breast 74.8% | SW-620 colon 70.8% | MCF7 breast 42.5% | HCT-116 colon 71% | HCC-2998 colon 95.4% | KM12 colon 70%

O=C(O[C@@H]1Cc2c(O)cc(O)cc2O[C@@H]1c1cc(O)c(O)c(O)c1)c1cc(O)c2c(c1)OCO2
inactive: SR leukemia 72.1% | RPMI-8226 leukemia 99.8% | OVCAR-8 ovarian 103% | OVCAR-5 ovarian 97% | OVCAR-4 ovarian 99.8% | SK-OV-3 ovarian 103% | IGROV1 ovarian 107% | OVCAR-3 ovarian 106% | HS 578T breast 98.1% | NCI/ADR-RES ovarian 97.5% | T-47D breast 91.3% | BT-549 breast 96.2% | MDA-MB-435 melanoma 105% | SW-620 colon 106% | MCF7 breast 100% | HCT-116 colon 86.3% | HCC-2998 colon 104% | KM12 colon 101%

Cn1cc(-c2csc(-c3cn(CCCN4CCCCC4)c4ccc(F)cc34)n2)c2cccnc21
inactive: SR leukemia 65.9% | RPMI-8226 leukemia 69.2% | OVCAR-8 ovarian 95.3% | OVCAR-5 ovarian 91.8% | OVCAR-4 ovarian 92.8% | SK-OV-3 ovarian 99.3% | IGROV1 ovarian 85.2% | OVCAR-3 ovarian 93.2% | HS 578T breast 82.5% | NCI/ADR-RES ovarian 89.5% | T-47D breast 92% | BT-549 breast 71.3% | MDA-MB-435 melanoma 71.3% | SW-620 colon 89.7% | MCF7 breast 78.6% | HCT-116 colon 88.2% | HCC-2998 colon 102% | KM12 colon 94%

CC1(C)C(=O)/C(=C\c2ccccn2)C[C@]2(C)[C@H]3CC[C@@H]4[C@@H](C(=O)/C=C/c5ccccn5)CC[C@@]4(C)[C@]3(C)CC[C@@H]12
inactive: OVCAR-8 ovarian 15.5% | SK-OV-3 ovarian 35.1% | HS 578T breast 15.1% | MCF7 breast 12%
active: SR leukemia 3.7% | RPMI-8226 leukemia -5.71% | OVCAR-5 ovarian -21.7% | OVCAR-4 ovarian -1.54% | IGROV1 ovarian -52% | OVCAR-3 ovarian -69% | NCI/ADR-RES ovarian 0.68% | T-47D breast 3.15% | BT-549 breast -13.6% | MDA-MB-435 melanoma 4.49% | SW-620 colon 0.595% | HCT-116 colon -69.6% | HCC-2998 colon -79.7% | KM12 colon -76.2%

COc1ccc2[nH]c(-c3ccc(Cl)cc3)cc(=O)c2c1
inactive: SR leukemia 100% | RPMI-8226 leukemia 96.3% | OVCAR-8 ovarian 103% | OVCAR-5 ovarian 97.7% | OVCAR-4 ovarian 98.5% | SK-OV-3 ovarian 99.6% | IGROV1 ovarian 102% | OVCAR-3 ovarian 106% | HS 578T breast 99.7% | NCI/ADR-RES ovarian 102% | T-47D breast 116% | BT-549 breast 92.9% | MDA-MB-435 melanoma 94.7% | SW-620 colon 98.2% | MCF7 breast 91.4% | HCT-116 colon 102% | HCC-2998 colon 100% | KM12 colon 98.8%

CC(C)(C)c1nc(-c2ccc(O)c(O)c2)cs1
inactive: SR leukemia 26.9% | RPMI-8226 leukemia 39.2% | OVCAR-8 ovarian 60.9% | OVCAR-5 ovarian 91% | OVCAR-4 ovarian 76.2% | SK-OV-3 ovarian 90.6% | IGROV1 ovarian 43.8% | OVCAR-3 ovarian 61.2% | HS 578T breast 85.9% | NCI/ADR-RES ovarian 35.5% | T-47D breast 61.6% | BT-549 breast 63.3% | MDA-MB-435 melanoma 36.6% | SW-620 colon 28.6% | MCF7 breast 83% | HCT-116 colon 48.8% | HCC-2998 colon 86.1% | KM12 colon 76.7%

CC(=O)OC[C@]12CC[C@@H](/C(C)=N/O)[C@@H]1[C@H]1CC[C@@H]3[C@@]4(C)CCCNC(C)(C)[C@@H]4CC[C@@]3(C)[C@]1(C)CC2
inactive: SR leukemia 51.8% | RPMI-8226 leukemia 49.2% | OVCAR-8 ovarian 73.3% | OVCAR-5 ovarian 103% | OVCAR-4 ovarian 53.9% | SK-OV-3 ovarian 62.9% | IGROV1 ovarian 88.9% | OVCAR-3 ovarian 65.7% | HS 578T breast 76% | NCI/ADR-RES ovarian 77.4% | T-47D breast 47.7% | BT-549 breast 66.2% | MDA-MB-435 melanoma 81.8% | SW-620 colon 80.3% | MCF7 breast 57.4% | HCT-116 colon 46.5% | HCC-2998 colon 95.2% | KM12 colon 76.4%

CC(C)=CCC[C@](C)(O)[C@H]1CC[C@]2(C)[C@@H]1CC[C@@H]1[C@@]3(C)C/C(=C/c4cccc([N+](=O)[O-])c4)C(=O)C(C)(C)[C@@H]3CC[C@]12C
inactive: SR leukemia 72.7% | RPMI-8226 leukemia 59.9% | OVCAR-8 ovarian 77.5% | OVCAR-5 ovarian 94.1% | OVCAR-4 ovarian 82.5% | SK-OV-3 ovarian 109% | IGROV1 ovarian 107% | OVCAR-3 ovarian 89.7% | HS 578T breast 93.3% | NCI/ADR-RES ovarian 101% | T-47D breast 60.2% | BT-549 breast 97.1% | MDA-MB-435 melanoma 94.2% | SW-620 colon 72.6% | MCF7 breast 72.8% | HCT-116 colon 51.5% | HCC-2998 colon 85.7% | KM12 colon 86%

COc1ccccc1CNc1nc(N)nc2[nH]c3ccc(O)cc3c12
inactive: RPMI-8226 leukemia 48.8% | OVCAR-8 ovarian 53.7% | OVCAR-5 ovarian 76.4% | OVCAR-4 ovarian 80.2% | SK-OV-3 ovarian 73.4% | IGROV1 ovarian 50.9% | OVCAR-3 ovarian 44.6% | HS 578T breast 59.2% | NCI/ADR-RES ovarian 82.6% | T-47D breast 32.1% | BT-549 breast 62.8% | SW-620 colon 25.9% | MCF7 breast 19.2% | HCT-116 colon 31% | HCC-2998 colon 67% | KM12 colon 22.4%
active: SR leukemia 4.16% | MDA-MB-435 melanoma -27.6%

COc1cnc2c(c1)C(=O)c1c-2n(CCCNCCN2CCOCC2)c(=O)c2cc([N+](=O)[O-])ccc12
active: SR leukemia -0.128% | RPMI-8226 leukemia -14.5% | OVCAR-8 ovarian 2.29% | OVCAR-4 ovarian -13.5% | SK-OV-3 ovarian -12.9% | OVCAR-3 ovarian -25.9% | NCI/ADR-RES ovarian 7.12% | SW-620 colon -55.2% | MCF7 breast 3.37% | HCT-116 colon -60.4% | HCC-2998 colon -73.3% | KM12 colon -38.1%
inactive: OVCAR-5 ovarian 15.3% | IGROV1 ovarian 15.6% | HS 578T breast 26.7% | T-47D breast 15.7% | BT-549 breast 13.4% | MDA-MB-435 melanoma 13.7%

N#C/C(=C\c1ccc(-c2ccc(Br)cc2)o1)c1nc(-c2ccco2)cs1
inactive: SR leukemia 95.6% | RPMI-8226 leukemia 61.4% | OVCAR-8 ovarian 99.8% | OVCAR-5 ovarian 63.4% | SK-OV-3 ovarian 91% | IGROV1 ovarian 60.9% | OVCAR-3 ovarian 106% | HS 578T breast 100% | NCI/ADR-RES ovarian 99.8% | BT-549 breast 98% | MDA-MB-435 melanoma 98.2% | SW-620 colon 95.6% | MCF7 breast 15.4% | HCT-116 colon 95.6% | HCC-2998 colon 34.1% | KM12 colon 59.4%
active: OVCAR-4 ovarian -6.53% | T-47D breast -26.4%

COc1cccc(-c2nn(-c3ccccc3)cc2-c2ccnc(NCCCNS(=O)(=O)c3ccccc3)c2)c1
inactive: RPMI-8226 leukemia 18.4% | OVCAR-8 ovarian 16% | OVCAR-5 ovarian 67.2% | OVCAR-4 ovarian 39.6% | SK-OV-3 ovarian 43% | IGROV1 ovarian 31.3% | OVCAR-3 ovarian 41.3% | HS 578T breast 37.5% | NCI/ADR-RES ovarian 21.1% | BT-549 breast 35.7% | MDA-MB-435 melanoma 37.4% | SW-620 colon 46.5% | MCF7 breast 18.2% | HCT-116 colon 25.7% | HCC-2998 colon 19.7% | KM12 colon 29.6%
active: SR leukemia 2.99% | T-47D breast -4.99%

COc1ccc(NC(=O)c2ccoc2COc2ccccc2)cc1
inactive: SR leukemia 88.4% | RPMI-8226 leukemia 91.8% | OVCAR-8 ovarian 100% | OVCAR-5 ovarian 95.8% | OVCAR-4 ovarian 101% | SK-OV-3 ovarian 106% | IGROV1 ovarian 91.2% | OVCAR-3 ovarian 109% | HS 578T breast 99.7% | NCI/ADR-RES ovarian 93% | T-47D breast 95.1% | BT-549 breast 92% | MDA-MB-435 melanoma 73.6% | SW-620 colon 97.9% | MCF7 breast 88.6% | HCT-116 colon 87.4% | HCC-2998 colon 93% | KM12 colon 93.9%

From PubChem BioAssay (NCI)
